In paper PMC5540273 (PLoS ONE, 2017):

Key:
Conditions in all cases: concentration: 1 μM, replicates: in singlicate; n = 1
HUNK = tested on: HUNK
ICK = tested on: ICK
IGF1R = tested on: IGF1R
IKK-alpha = tested on: T1, IKK-alpha
T1 construct: gene CHUK

IKK-beta = tested on: T2, IKK-beta
T2 construct: gene IKBKB

IKK-epsilon = tested on: T3, IKK-epsilon
T3 construct: gene IKBKE

INSRR = tested on: INSRR
INSR = tested on: INSR
IRAK1 = tested on: IRAK1
IRAK3 = tested on: IRAK3
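Further: KINOMEscan kinase panel screen.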

Row | Structure (SMILES) | %Inh (HUNK) | %Inh (ICK) | %Inh (IGF1R) | %Inh (IKK-alpha) | %Inh (IKK-beta) | %Inh (IKK-epsilon) | %Inh (INSRR) | %Inh (INSR) | %Inh (IRAK1) | %Inh (IRAK3)
1 | COc1ccccc1CNC(=O)c1cc(C(=O)c2ccccc2C)c[nH]1 [GSK364507] | 16% | 11% | 7% | 9% | 13% | 20% | 0% | 8% | 33% | 0%
2 | O=C1NC(=O)C(N2CCc3ccccc32)=C1c1ccccc1Cl [SB-373598] | 13% | 17% | 29% | 98.1% | 20% | 30% | 2% | 23% | 0% | 9%
3 | COc1ccccc1-c1ccc2c(NC(=O)C3CC3)n[nH]c2n1 [SB-711239] | 16% | 0% | 0% | 64% | 0% | 24% | 1% | 0% | 15% | 9%
4 | O=C(Nc1ccc2c(c1)OCO2)NC1CCN(c2ccnc(Nc3ccc(F)cc3)n2)C1 (stereo not drawn) [GSK1379724] | 12% | 19% | 0% | 25% | 16% | 0% | 0% | 0% | 36% | 0%
5 | CCCc1ccc(S(=O)(=O)NC2CCN(c3ccnc(Nc4ccc(F)cc4)n3)C2)cc1 (stereo not drawn) [GSK1379715] | 5% | 0% | 0% | 33% | 36% | 0% | 0% | 1% | 36% | 0%
6 | NC(=O)c1nnc2ccccc2c1N | 0% | 13% | 0% | 27% | 35% | 0% | 12% | 29% | 54% | 19%
7 | Cn1ccc2ncnc(Oc3ccc(Nc4nc5ccccc5[nH]4)cc3)c21 | 0% | 0% | 0% | 0% | 0% | 0% | 17% | 0% | 0% | 0%
8 | COc1ccc(Nc2nccc(-c3cccc(NC(=O)c4cc5cc(F)ccc5[nH]4)c3)n2)cc1 [GSK1229782] | 8% | 0% | 17% | 21% | 13% | 0% | 0% | 0% | 25% | 42%
9 | C[C@@H]1CCCCN1c1cc(-c2ccc3c(N)n[nH]c3c2)nc(N)n1 [GSK2258759] | 0% | 11% | 4% | 0% | 7% | 43% | 0% | 6% | 4% | 0%
10 | Cc1cccc(-c2nc(-c3ccc(S(C)(=O)=O)cc3)sc2-c2ccnc(NCCc3ccccc3)c2)c1 | 0% | 0% | 15% | 0% | 8% | 0% | 3% | 7% | 17% | 0%
11 | Fc1cc(Cl)ccc1Nc1ccnc2cc(-c3ccc(CN4CCCCC4)o3)ccc12 [GW560116] | 9% | 0% | 24% | 0% | 0% | 20% | 0% | 0% | 22% | 0%
12 | O=C(O)COc1ncnc2cc(-c3ccc4[nH]ncc4c3)sc12 | 18% | 31% | 0% | 28% | 19% | 4% | 19% | 0% | 29% | 38%
13 | Cn1ccc2ncnc(Oc3ccc(NC(=O)Nc4ccccc4)cc3)c21 | 0% | 0% | 0% | 5% | 0% | 17% | 0% | 14% | 7% | 0%
14 | Cc1cccc(-c2nc(Nc3cccc(C(N)=O)c3)c3ccccc3n2)n1 [GW876019] | 44% | 0% | 4% | 0% | 0% | 0% | 0% | 0% | 14% | 10%
15 | O=C(Nc1n[nH]c2nc(-c3nccs3)c(Br)cc12)C1CC1 [SB-742251] | 0% | 61% | 0% | 54% | 49% | 1% | 0% | 2% | 64% | 4%
16 | Fc1cc(Cl)ccc1Nc1ccnc2cc(I)ccc12 [GW551191] | 45% | 1% | 6% | 1% | 11% | 19% | 0% | 0% | 32% | 11%
17 | O=c1cc(N2CCOCC2)nc2n(Cc3cccc(Cl)c3Cl)ccn12 [GSK2286295] | 0% | 3% | 12% | 0% | 25% | 10% | 0% | 5% | 0% | 3%
18 | COc1cc2ncnc(Nc3ccc4nc(-c5ccccc5)[nH]c4c3)c2cc1OC.Cl [GW282450] | 0% | 4% | 6% | 0% | 0% | 0% | 0% | 94.3% | 25% | 0%

Row | Structure (SMILES) | %Inh (HUNK) | %Inh (ICK) | %Inh (IGF1R) | %Inh (IKK-alpha) | %Inh (IKK-beta) | %Inh (IKK-epsilon) | %Inh (INSRR) | %Inh (INSR) | %Inh (IRAK1) | %Inh (IRAK3)
19 | Cc1c(O)cccc1Nc1ccnc2ccc(C(F)(F)F)cc12.Cl [GW466413] | 93.4% | 0% | 0% | 8% | 0% | 0% | 0% | 0% | 0% | 0%
20 | Cc1nnc(-c2ccc3occ(-c4ccc(S(C)=O)cc4)c3c2)[nH]1 (stereo not drawn) | 0% | 0% | 0% | 26% | 20% | 0% | 0% | 4% | 0% | 66%
21 | COC(=O)c1c(-c2ccccc2)c2cc(OC)ccc2c(=O)n1Cc1ccccc1 | 0% | 0% | 0% | 5% | 4% | 0% | 9% | 0% | 11% | 12%
22 | Cl.NC(=O)c1cccc(Nc2nccc(Nc3ccc(Oc4cccc(Cl)c4)c(Cl)c3)n2)c1 [GW659008] | 0% | 85% | 14% | 3% | 5% | 0% | 12% | 6% | 0% | 50%
23 | Clc1cc(Cl)cc(Nc2ccnc(Nc3cc(Cl)cc(Cl)c3)n2)c1 [GSK175726] | 0% | 7% | 16% | 0% | 10% | 39% | 0% | 13% | 15% | 2%
24 | Cc1cc(-c2ccc3c(c2)CC[C@@H](N[C@@H](C)c2ccccc2)C3)cnc1N.Cl [GW412617] | 0% | 0% | 0% | 0% | 0% | 0% | 31% | 17% | 76% | 2%
25 | CN1C(=O)C(Nc2ccc(Cl)c(C(=O)O)c2)=C(c2ccc(Cl)cc2)C1=O [SB-404290] | 32% | 20% | 0% | 0% | 17% | 0% | 14% | 0% | 0% | 0%
26 | Cl.Oc1ccc(-c2nc(-c3ccccc3)[nH]c2-c2ccncc2)cc1 [SB-428218] | 42% | 3% | 8% | 0% | 0% | 12% | 0% | 3% | 33% | 0%
27 | COc1cccc(-c2cc(-c3c[nH]nc3-c3ccccn3)ccn2)c1 [GW680338] | 71% | 0% | 6% | 2% | 0% | 0% | 0% | 0% | 13% | 0%
28 | COc1ccc(CNC(=O)NC2CCN(c3ccnc(Nc4cc(OC)c(OC)c(OC)c4)n3)C2)cc1 (stereo not drawn) [GSK1379748] | 3% | 8% | 0% | 0% | 0% | 20% | 0% | 0% | 63% | 63%
29 | Nc1ncnc2[nH]c(-c3ccccc3)nc12 [AH5015] | 0% | 0% | 3% | 42% | 55% | 0% | 19% | 0% | 0% | 0%
30 | Cl.O=C(Nc1cccc(-c2nn3ncccc3c2-c2ccnc(Nc3cccnc3)n2)c1)c1c(F)cccc1F [GSK312879] | 0% | 10% | 25% | 30% | 31% | 0% | 9% | 11% | 28% | 0%
31 | COc1ccc2nc(-c3cccc(C)n3)nc(Nc3ccncc3)c2c1 [GSK204919] | 9% | 0% | 0% | 0% | 22% | 3% | 0% | 0% | 4% | 0%
32 | COc1cc2ncn(-c3cc(OCC4CCCO4)c(C(N)=O)s3)c2cc1OC (stereo not drawn) [GSK204607] | 0% | 0% | 6% | 0% | 0% | 24% | 0% | 0% | 0% | 0%
33 | CCn1c(-c2ccccn2)nc2cnccc21 [SB-736398] | 7% | 9% | 19% | 37% | 17% | 0% | 0% | 0% | 45% | 100%
34 | Fc1cccc(COc2nnc(-c3ccc4c(c3)CCO4)o2)c1 | 7% | 0% | 2% | 21% | 7% | 0% | 0% | 0% | 44% | 0%
35 | Cn1ccc2ncnc(Oc3cccc(C(=O)Nc4ccccc4)c3)c21 | 0% | 8% | 2% | 22% | 15% | 7% | 0% | 16% | 0% | 0%
36 | COc1cccc(NC(=O)NC2CCN(c3ccnc(Nc4ccc(F)cc4)n3)C2)c1 (stereo not drawn) [GSK1379721] | 13% | 25% | 0% | 0% | 0% | 15% | 0% | 14% | 12% | 0%
